Test results as given in ChEMBL document CHEMBL1961873, “Compounds: GSK PKIS; Assays: Nanosyn kinase panel” (2012).

Experiments:
[1] = molecular target: 5'-AMP-activated protein kinase catalytic subunit alpha-2 (Homo sapiens) (UniProt P54646); settings: at 1 µM
[2] = molecular target: T1, NUAK family SNF1-like kinase 1 (Homo sapiens) (UniProt O60285); settings: at 0.1 µM
T1 sequence (whole entry): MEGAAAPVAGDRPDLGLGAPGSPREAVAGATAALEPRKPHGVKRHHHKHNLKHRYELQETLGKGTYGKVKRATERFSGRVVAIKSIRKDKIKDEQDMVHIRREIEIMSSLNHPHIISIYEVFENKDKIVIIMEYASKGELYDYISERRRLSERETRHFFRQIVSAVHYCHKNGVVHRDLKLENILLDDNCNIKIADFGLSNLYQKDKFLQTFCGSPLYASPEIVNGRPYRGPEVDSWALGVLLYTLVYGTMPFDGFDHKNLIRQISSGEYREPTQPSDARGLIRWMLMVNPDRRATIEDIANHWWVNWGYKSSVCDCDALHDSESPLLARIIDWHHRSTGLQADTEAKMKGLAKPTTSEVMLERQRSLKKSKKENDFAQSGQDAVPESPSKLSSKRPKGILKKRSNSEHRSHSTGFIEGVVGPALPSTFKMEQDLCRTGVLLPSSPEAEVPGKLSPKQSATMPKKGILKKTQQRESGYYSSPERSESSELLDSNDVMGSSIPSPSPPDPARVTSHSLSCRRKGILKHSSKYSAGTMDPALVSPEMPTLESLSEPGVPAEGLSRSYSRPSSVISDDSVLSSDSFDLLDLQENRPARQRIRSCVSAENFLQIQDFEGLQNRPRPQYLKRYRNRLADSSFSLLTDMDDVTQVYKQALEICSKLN

[3] = molecular target: T1, NUAK family SNF1-like kinase 1 (Homo sapiens); settings: at 1 µM
[4] = molecular target: T2, Serine/threonine-protein kinase BRSK1 (Homo sapiens) (UniProt Q8TDC3); settings: at 0.1 µM
T2 sequence (whole entry): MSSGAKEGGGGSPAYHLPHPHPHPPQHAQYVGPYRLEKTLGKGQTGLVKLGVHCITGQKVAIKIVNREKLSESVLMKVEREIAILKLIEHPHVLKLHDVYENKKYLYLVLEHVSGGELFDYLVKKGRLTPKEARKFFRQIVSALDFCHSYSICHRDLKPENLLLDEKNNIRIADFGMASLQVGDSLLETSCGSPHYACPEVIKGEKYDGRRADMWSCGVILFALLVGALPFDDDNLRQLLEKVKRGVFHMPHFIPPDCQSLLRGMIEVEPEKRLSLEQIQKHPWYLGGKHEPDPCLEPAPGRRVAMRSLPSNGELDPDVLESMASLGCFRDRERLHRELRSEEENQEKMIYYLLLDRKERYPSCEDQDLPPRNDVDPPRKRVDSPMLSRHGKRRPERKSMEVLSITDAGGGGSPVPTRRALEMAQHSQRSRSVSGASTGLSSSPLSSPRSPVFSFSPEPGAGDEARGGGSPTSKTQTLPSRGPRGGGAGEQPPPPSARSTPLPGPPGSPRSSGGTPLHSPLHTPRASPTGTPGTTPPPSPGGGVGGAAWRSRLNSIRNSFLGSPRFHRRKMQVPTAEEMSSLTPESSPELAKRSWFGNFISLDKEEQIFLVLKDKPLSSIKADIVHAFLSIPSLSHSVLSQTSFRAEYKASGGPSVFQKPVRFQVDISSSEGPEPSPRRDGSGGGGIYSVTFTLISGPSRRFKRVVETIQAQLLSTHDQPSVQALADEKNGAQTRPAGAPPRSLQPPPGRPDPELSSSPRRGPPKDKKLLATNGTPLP

[5] = molecular target: T2, Serine/threonine-protein kinase BRSK1 (Homo sapiens); settings: at 1 µM
[6] = molecular target: T3, Serine/threonine-protein kinase BRSK2 (Homo sapiens) (UniProt Q8IWQ3); settings: at 0.1 µM
T3 sequence (whole entry): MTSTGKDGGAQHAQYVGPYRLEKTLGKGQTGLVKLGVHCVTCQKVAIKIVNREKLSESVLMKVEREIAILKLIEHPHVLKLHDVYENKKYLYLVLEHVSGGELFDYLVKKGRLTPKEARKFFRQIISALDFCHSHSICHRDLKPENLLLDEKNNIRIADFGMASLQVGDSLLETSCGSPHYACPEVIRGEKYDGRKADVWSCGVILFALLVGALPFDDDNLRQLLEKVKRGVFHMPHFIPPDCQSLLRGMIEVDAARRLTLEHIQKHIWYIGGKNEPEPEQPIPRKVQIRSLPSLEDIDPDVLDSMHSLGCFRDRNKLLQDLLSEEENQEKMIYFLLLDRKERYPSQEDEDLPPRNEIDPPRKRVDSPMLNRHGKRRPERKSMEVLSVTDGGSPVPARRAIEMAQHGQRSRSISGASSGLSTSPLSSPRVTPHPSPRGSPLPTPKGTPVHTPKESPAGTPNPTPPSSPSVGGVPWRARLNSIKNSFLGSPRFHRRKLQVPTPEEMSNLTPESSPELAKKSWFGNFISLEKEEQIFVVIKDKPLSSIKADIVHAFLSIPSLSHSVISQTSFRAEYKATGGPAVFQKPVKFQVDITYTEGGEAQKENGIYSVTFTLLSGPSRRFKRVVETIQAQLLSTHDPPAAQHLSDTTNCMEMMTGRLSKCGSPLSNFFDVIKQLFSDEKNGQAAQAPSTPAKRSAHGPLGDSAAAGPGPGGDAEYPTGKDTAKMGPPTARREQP

[7] = molecular target: T3, Serine/threonine-protein kinase BRSK2 (Homo sapiens); settings: at 1 µM
[8] = molecular target: Calcium/calmodulin-dependent protein kinase type 1D (Homo sapiens) (UniProt Q8IU85); settings: at 0.1 µM
Sequence of Calcium/calmodulin-dependent protein kinase type 1D (Homo sapiens) (Q8IU85 whole entry, looked up): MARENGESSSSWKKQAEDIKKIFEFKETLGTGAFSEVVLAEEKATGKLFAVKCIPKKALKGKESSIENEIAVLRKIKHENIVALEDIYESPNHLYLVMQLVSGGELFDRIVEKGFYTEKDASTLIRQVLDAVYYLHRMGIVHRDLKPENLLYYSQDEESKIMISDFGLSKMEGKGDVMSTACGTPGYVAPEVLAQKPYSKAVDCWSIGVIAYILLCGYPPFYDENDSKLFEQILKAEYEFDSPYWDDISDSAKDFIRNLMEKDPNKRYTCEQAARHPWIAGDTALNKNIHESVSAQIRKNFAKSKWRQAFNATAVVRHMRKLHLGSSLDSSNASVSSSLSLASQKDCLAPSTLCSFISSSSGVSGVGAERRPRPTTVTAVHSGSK

[9] = molecular target: Calcium/calmodulin-dependent protein kinase type 1D (Homo sapiens) (UniProt Q8IU85); settings: at 1 µM
[10] = molecular target: Calcium/calmodulin-dependent protein kinase type II subunit alpha (Homo sapiens) (UniProt Q9UQM7); settings: at 0.1 µM
Sequence of Calcium/calmodulin-dependent protein kinase type II subunit alpha (Homo sapiens) (Q9UQM7 whole entry): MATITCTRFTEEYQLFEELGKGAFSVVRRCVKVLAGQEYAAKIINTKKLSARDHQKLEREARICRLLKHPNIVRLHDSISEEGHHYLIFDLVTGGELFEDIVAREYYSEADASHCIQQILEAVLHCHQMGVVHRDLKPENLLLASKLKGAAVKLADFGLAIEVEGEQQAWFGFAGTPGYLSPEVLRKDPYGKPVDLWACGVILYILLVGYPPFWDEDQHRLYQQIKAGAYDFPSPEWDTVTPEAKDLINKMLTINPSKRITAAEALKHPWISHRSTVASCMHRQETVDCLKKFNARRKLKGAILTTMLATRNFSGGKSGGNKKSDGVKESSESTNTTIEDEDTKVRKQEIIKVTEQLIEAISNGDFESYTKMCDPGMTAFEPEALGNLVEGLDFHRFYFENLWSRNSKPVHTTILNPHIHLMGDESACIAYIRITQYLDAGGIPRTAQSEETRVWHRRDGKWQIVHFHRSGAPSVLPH

[11] = molecular target: Calcium/calmodulin-dependent protein kinase type II subunit alpha (Homo sapiens) (UniProt Q9UQM7); settings: at 1 µM
[12] = molecular target: Calcium/calmodulin-dependent protein kinase type II subunit delta (Homo sapiens) (UniProt Q13557); settings: at 0.1 µM
Sequence of Calcium/calmodulin-dependent protein kinase type II subunit delta (Homo sapiens) (Q13557 whole entry): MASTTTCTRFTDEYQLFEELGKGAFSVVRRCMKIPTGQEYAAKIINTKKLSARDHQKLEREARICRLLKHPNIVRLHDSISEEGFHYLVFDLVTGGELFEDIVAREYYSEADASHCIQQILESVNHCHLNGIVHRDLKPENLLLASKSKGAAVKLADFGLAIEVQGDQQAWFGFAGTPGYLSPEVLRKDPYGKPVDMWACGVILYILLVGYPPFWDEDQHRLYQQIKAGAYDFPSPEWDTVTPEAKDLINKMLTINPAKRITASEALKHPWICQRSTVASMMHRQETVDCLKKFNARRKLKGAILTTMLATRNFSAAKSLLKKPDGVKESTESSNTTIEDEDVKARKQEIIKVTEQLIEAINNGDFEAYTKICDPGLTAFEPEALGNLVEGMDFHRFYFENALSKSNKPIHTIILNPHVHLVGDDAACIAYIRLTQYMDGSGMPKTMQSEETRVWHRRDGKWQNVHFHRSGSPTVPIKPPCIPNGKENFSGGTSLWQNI

[13] = molecular target: Calcium/calmodulin-dependent protein kinase type II subunit delta (Homo sapiens) (UniProt Q13557); settings: at 1 µM
[14] = molecular target: T4, Calcium/calmodulin-dependent protein kinase type IV (Homo sapiens) (UniProt Q16566); settings: at 0.1 µM
T4 sequence (whole entry): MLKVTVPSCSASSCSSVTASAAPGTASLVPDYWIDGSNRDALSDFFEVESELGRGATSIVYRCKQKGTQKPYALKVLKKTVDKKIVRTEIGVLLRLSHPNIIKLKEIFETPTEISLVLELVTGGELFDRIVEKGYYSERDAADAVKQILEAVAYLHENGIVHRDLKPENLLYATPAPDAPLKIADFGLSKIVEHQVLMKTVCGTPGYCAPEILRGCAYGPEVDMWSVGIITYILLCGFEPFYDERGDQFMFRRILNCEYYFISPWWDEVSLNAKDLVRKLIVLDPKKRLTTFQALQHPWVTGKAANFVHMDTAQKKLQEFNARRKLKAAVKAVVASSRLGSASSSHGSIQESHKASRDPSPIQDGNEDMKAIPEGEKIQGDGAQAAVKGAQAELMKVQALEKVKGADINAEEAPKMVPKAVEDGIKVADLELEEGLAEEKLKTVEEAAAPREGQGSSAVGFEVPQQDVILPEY

[15] = molecular target: T4, Calcium/calmodulin-dependent protein kinase type IV (Homo sapiens); settings: at 1 µM
[16] = molecular target: T5, Serine/threonine-protein kinase Chk1 (Homo sapiens) (UniProt O14757); settings: at 0.1 µM
T5 sequence (whole entry): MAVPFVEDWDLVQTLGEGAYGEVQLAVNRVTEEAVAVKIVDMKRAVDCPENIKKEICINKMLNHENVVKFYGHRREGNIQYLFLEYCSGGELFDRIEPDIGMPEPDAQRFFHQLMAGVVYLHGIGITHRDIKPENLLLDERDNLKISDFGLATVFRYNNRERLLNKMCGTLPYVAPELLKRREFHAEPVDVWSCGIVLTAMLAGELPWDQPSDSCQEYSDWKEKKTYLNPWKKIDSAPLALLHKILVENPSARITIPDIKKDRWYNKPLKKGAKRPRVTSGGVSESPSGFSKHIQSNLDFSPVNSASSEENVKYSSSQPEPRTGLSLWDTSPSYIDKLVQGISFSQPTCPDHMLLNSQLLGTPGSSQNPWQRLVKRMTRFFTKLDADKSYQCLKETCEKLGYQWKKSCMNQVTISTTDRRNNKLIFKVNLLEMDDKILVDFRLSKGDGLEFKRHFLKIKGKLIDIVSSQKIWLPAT

[17] = molecular target: T5, Serine/threonine-protein kinase Chk1 (Homo sapiens); settings: at 1 µM
[18] = molecular target: Serine/threonine-protein kinase Chk2 (Homo sapiens) (UniProt O96017); settings: at 0.1 µM
Sequence of Serine/threonine-protein kinase Chk2 (Homo sapiens) (O96017 whole entry): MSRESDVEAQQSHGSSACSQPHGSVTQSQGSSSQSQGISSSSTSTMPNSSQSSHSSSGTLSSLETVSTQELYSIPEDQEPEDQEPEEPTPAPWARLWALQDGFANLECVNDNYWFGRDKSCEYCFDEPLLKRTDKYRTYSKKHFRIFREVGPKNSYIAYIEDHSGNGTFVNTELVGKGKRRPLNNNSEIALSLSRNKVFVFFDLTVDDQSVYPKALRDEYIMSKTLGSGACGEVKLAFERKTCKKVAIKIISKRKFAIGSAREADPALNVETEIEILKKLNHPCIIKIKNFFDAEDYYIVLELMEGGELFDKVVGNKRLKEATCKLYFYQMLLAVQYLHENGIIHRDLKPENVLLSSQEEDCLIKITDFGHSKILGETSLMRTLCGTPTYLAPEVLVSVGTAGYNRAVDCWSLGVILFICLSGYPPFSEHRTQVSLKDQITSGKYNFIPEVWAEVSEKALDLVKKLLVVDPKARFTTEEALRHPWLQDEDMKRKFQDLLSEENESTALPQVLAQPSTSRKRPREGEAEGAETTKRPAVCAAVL

[19] = molecular target: Serine/threonine-protein kinase Chk2 (Homo sapiens) (UniProt O96017); settings: at 1 µM
[20] = molecular target: Death-associated protein kinase 1 (Homo sapiens) (UniProt P53355); settings: at 0.1 µM;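 note: reported figure is the mean inhibition of DAPK1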
Sequence of Death-associated protein kinase 1 (Homo sapiens) (P53355 whole entry, looked up): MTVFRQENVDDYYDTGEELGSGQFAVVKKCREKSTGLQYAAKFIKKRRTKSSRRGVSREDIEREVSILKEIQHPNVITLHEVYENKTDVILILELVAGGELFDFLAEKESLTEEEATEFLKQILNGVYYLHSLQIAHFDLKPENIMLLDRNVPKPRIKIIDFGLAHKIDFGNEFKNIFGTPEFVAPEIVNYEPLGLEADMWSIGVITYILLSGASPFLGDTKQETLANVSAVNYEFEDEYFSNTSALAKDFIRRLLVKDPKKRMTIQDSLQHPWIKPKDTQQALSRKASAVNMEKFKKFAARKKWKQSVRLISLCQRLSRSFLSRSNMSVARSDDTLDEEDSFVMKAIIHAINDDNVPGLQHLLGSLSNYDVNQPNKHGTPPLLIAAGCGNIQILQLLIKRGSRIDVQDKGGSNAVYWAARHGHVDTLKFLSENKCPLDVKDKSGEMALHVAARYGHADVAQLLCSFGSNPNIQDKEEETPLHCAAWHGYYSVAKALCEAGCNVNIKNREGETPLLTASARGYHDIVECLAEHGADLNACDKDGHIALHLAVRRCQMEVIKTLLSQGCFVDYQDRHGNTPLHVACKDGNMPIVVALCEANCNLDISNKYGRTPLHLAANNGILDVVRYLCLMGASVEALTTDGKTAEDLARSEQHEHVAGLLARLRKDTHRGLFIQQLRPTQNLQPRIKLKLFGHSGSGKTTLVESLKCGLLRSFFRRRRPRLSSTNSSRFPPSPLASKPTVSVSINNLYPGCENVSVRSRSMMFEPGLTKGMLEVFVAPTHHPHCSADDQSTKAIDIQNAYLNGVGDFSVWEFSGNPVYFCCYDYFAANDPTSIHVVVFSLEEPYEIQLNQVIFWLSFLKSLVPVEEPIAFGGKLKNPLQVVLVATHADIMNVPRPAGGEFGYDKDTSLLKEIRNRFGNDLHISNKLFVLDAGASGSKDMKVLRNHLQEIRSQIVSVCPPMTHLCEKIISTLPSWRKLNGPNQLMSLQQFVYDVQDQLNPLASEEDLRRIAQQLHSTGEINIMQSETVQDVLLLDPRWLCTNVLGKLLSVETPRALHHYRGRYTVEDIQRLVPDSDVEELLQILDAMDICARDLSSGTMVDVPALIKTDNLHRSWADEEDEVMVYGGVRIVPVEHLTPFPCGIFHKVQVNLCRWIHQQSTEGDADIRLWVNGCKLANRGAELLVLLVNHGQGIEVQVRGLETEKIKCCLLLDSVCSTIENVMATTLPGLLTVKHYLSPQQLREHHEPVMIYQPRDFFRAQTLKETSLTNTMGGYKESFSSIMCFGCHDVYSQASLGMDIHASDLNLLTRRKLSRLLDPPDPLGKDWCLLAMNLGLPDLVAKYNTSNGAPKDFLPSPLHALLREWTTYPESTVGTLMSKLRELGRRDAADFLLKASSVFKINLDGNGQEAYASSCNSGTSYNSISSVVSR

Sequence of 5'-AMP-activated protein kinase catalytic subunit alpha-2 (Homo sapiens) (P54646 whole entry, looked up): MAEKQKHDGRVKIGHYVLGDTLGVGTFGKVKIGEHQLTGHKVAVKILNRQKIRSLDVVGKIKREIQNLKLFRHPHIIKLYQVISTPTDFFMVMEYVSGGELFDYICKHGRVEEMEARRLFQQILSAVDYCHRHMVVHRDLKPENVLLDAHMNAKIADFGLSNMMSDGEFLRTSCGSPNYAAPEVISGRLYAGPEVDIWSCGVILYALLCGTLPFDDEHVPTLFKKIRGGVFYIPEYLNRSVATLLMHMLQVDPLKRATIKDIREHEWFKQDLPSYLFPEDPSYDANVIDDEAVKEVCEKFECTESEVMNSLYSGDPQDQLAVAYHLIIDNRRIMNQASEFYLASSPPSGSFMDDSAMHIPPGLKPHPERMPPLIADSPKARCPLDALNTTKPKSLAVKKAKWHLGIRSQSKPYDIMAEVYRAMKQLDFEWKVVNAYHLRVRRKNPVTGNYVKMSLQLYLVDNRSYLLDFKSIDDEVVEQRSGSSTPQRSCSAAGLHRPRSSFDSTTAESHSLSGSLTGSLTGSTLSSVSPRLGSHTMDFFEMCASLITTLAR

SMILES	inhibition [1]	inhibition [2]	inhibition [3]	inhibition [4]	inhibition [5]	inhibition [6]	inhibition [7]	inhibition [8]	inhibition [9]	inhibition [10]	inhibition [11]	inhibition [12]	inhibition [13]	inhibition [14]	inhibition [15]	inhibition [16]	inhibition [17]	inhibition [18]	inhibition [19]	inhibition [20]
COC(=O)c1sc(-n2cnc3cc(OC)c(OC)cc32)cc1OCc1ccccc1C(F)(F)F	5.51%	18.4%	47.1%	0.92%	2.12%	2.43%	4.63%	0.66%	2.52%	5.18%	5.27%	4.25%	11.3%	1.9%	11.2%	1.72%	2.67%	3.73%	4.65%	0.08%
CCN1CCC(CC(=O)Nc2n[nH]c3nnc(-c4cccc(F)c4F)cc23)CC1	5.17%	-1.66%	1.56%	-0.52%	3.84%	2.07%	-0.1%	1.6%	-1.42%	3.17%	-0.76%	2.44%	0.77%	2.76%	-0.58%	1.72%	-1.03%	1.92%	0.24%	3.62%
CCn1c(-c2nonc2N)nc2cnc(Oc3cccc(NC(=O)c4ccc(N(C)C)cc4)c3)cc21	10.1%	3.21%	18.7%	1.7%	3.54%	2.26%	2.76%	0.25%	2.17%	0.79%	5.87%	1.23%	17.3%	0.01%	1.14%	0.31%	5.78%	1.31%	8.31%	1.42%
N#Cc1c(NC(=O)c2ccc(F)cc2)sc2c1CCCC2	2.24%	-1.13%	2.02%	1.51%	1.17%	0.78%	2.38%	0.76%	0.45%	0.66%	-0.01%	0.08%	0.72%	-0.9%	2.49%	0.15%	0.56%	-0.21%	0.73%	0.39%
CN1CCC(n2cnc(-c3ccc(F)cc3)c2-c2ccnc(Nc3ccccc3)n2)CC1	2.34%	-2.56%	4.19%	0.59%	0.41%	0.56%	1.93%	0.81%	1.85%	3.46%	1.68%	0.53%	2.35%	0.11%	1.45%	-0.4%	1.3%	1.2%	2.71%	2.63%
COc1ccc(-c2nn3ncccc3c2-c2ccnc(Nc3ccc4c(c3)OCCO4)n2)cc1	0.38%	-0.71%	2.67%	-0.94%	2.44%	0.33%	1.64%	9.78%	0.03%	0.38%	-2.04%	0.97%	0.2%	1.75%	-0.47%	-2.62%	-1.19%	-1.05%	0.02%	2.51%
CN(C)CCOc1ccc(-c2nc(-c3ccncc3)c(-c3ccc4c(c3)CC/C4=N\O)[nH]2)cc1	2.75%	1.23%	8.79%	-0.13%	1.11%	0.6%	3.51%	0.25%	1.72%	2.79%	2.29%	1.28%	1.23%	0.04%	-0.88%	2.48%	5.39%	1.94%	4.06%	3.99%
CCn1c(-c2nonc2N)nc2c(C#CC(C)(C)O)ncc(OC3CCNCC3)c21	43.3%	6.16%	42.9%	1.45%	10.5%	2.8%	19.2%	1.83%	8.97%	3.85%	5.73%	4.43%	8.15%	1.96%	6.84%	2%	4.29%	2.65%	7.53%	4.3%
COc1cc2c(cc1Nc1nc(Nc3ccsc3C(N)=O)c3cc[nH]c3n1)N(C(=O)CN(C)C)CCC2(C)C	7.54%	5.54%	9.13%	4.27%	6.36%	4.89%	4.71%	5.46%	30.8%	4.03%	10.5%	7.45%	25.7%	3.29%	19.9%	-0.75%	-2.52%	0.76%	21.1%	-1.5%
CC(=O)NCc1cccc(C#Cc2cncnc2Nc2ccc(OCc3cccc(F)c3)c(Cl)c2)c1	3.37%	3.47%	1.8%	1.85%	3.55%	1.29%	5.12%	0.67%	2.08%	24.7%	-0.5%	0.37%	1.1%	1.04%	2.01%	-3.2%	-4.26%	-4.58%	-3.41%	-6.93%
CC1=C(C(=O)Nc2cc(Cl)c3[nH]ncc3c2)C(c2ccc(C(F)(F)F)cc2)CC(=O)N1 (stereo not given)	16.3%	1.17%	5.4%	0.02%	3.03%	1.64%	8.61%	-0.28%	1.73%	1.03%	1.21%	1.82%	4.42%	-0.37%	0.15%	8.32%	11.4%	6.46%	7.48%	9.05%
COc1ccc(CNC(=O)c2ccc(-c3cc(-c4nnc(C)o4)ccc3C)cc2)cc1	2.36%	2.93%	5.45%	0.61%	8.76%	3.42%	13%	1.11%	-0.23%	1.23%	0.47%	0.75%	-0.53%	-1.83%	-4.17%	6.78%	8.82%	6.34%	7.55%	9.67%
COc1cc(Nc2nccc(Nc3ccc4c(C)n[nH]c4c3)n2)cc(OC)c1OC	5.95%	10.4%	35.5%	3.57%	3.29%	2.02%	1.97%	3.39%	6.21%	4.54%	4.38%	3.41%	3.54%	1.45%	4.68%	1.45%	3.35%	1.73%	9.02%	1.68%
